Bioassay records from PubChem.
Only some compounds are listed: those with a hit (about 2.9% of all), similar ones and a draw of the others.
PAFAH1B3 inh – inhibitors of human PAFAH1B3 | Q15102 | recombinant PAFAH1B3, FP-rhodamine probe, fluorescence polarization | inhibition, % at 3.39 µM | 340,000 tested, 0.28% active | AID 492972;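 active = inhibition above the screen-wide average of all tested compounds plus 3 SD, cut at about 25% in these data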;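 note: 0% = enzyme with DMSO only and 100% = wells lacking PAFAH1B3 protein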
Target sequence (Q15102 whole entry, looked up): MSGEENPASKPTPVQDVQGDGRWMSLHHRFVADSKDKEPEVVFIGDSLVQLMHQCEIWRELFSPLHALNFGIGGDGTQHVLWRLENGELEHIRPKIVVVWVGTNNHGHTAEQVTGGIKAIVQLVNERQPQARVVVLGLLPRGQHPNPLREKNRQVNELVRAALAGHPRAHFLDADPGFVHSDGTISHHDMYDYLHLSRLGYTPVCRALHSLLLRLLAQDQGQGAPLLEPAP
PME-1 inh – PME-1 (human) inhibition | 320,000 tested, 0.53% active | AID 2130 | inhibition, % at 5.9 µM | Q9Y570 | recombinant PME-1, FP-Rh probe fluorescence polarization;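 active = inhibition above the campaign mean of all compounds plus 3 SD, cut at about 26% in these data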;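 note: competitive labeling of PME-1 active site by serine hydrolase directed probe; 0% = PME-1 with DMSO and 100% = wells lacking PME-1 enzyme; inhibitors block probe labeling so polarization falls and inhibition rises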
PAFAH1B2 inh – blocks human PAF acetylhydrolase 1b catalytic subunit 2; inhibition, % at 3.39 µM; P68402; recombinant PAFAH1B2, FP-rhodamine activity probe, fluorescence polarization; AID 492953; 340,000 tested, 1.2% active;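 active = inhibition above the mean of all tested compounds plus 3 SD, cut at about 24% in these data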;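 note: 0% = enzyme with DMSO and 100% = wells lacking PAFAH1B2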
Fam108B counter – blocks mouse Fam108B hydrolase in RBBP9 counter-screen; inhibition, % at 9.51 µM; recombinant Fam108B, FP-Rh probe fluorescence polarization; 300,000 tested, 0.33% active;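 active = inhibition above the screen mean inhibition plus 3 SD, computed separately per campaign, cut at about 18% in these data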;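 note: inhibitors lower polarization as less probe binds the enzyme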
PAFAH2 FP inh – PAFAH2 (human) inhibition; inhibition, % at 3.39 µM; recombinant PAFAH2, FP-rhodamine activity probe, fluorescence polarization; 340,000 tested, 0.99% active; Q99487;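 active = inhibition above the mean over all tested compounds plus 3 SD, cut at about 30% in these data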;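 note: inhibitors block probe labeling of enzyme so polarization drops; 0% = enzyme with DMSO and 100% = wells lacking PAFAH2 protein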
pPAFAH inh – pPAFAH (human) enzyme inhibition; Q13093; inhibition, % at 3.39 µM; 330,000 tested, 1.5% active; recombinant pPAFAH, FP-rhodamine probe fluorescence polarization; AID 463082;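 active = inhibition above the mean inhibition across the screen plus 3 SD, cut at about 25% in these data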;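 note: inhibitors block binding of the rhodamine activity-based probe so polarization drops; 0% = enzyme with DMSO and 100% = wells lacking pPAFAH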
Target sequence (Q13093 whole entry, looked up): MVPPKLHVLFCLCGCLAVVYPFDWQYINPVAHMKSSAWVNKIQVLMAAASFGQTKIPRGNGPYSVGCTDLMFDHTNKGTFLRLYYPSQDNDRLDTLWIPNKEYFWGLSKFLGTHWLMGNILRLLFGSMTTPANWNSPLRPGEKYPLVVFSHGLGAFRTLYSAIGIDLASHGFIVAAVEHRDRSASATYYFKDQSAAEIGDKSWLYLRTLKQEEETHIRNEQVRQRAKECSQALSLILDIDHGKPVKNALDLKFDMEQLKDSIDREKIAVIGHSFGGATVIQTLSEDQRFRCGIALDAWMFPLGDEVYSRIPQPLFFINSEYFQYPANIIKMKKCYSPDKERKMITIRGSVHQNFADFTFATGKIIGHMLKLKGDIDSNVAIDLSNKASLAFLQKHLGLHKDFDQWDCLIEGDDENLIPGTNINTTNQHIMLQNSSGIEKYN
Active calls of the source: *; . = not tested or not shown.

SMILES	PAFAH1B3 inh	PME-1 inh	PAFAH1B2 inh	Fam108B counter	PAFAH2 FP inh	pPAFAH inh
CC[n+]1c(-c2ccccc2)c2cc(N)ccc2c2ccc(N)cc21	90.2*	.	64.7*	.	81.6*	.
Nc1ccc2cc(Br)ccc2c1	2.8	11.7	54.2*	1.9	5.2	8.4
O=C1NC(=O)[C@]2(Cc3ccccc3N3CCN(c4ccccc4)CC32)C(=O)N1c1ccccc1 (some centres not stated)	2.6	1.9	4.2	-1.8	19.9	28.4*
Nc1ccc(C2(c3ccc(N)cc3)CCCCC2)cc1	5.2	-2.3	38.1*	9.7	1.6	9.2
O=C(c1ccc(N2CCCCC2)c([N+](=O)[O-])c1)N1CCC2(CC1)OCCO2	2.7	0.3	-0.9	3.0	6.8	34.2*
O=C(c1ccc(Cl)cc1)N1CCC2(CC1)OCCO2	4.8	2.2	3.7	-2.5	1.7	-1.2
CC1NC(=O)NC(=O)C1Br (configuration not stated)	3.4	.	5.0	.	2.5	.
C=Cc1ccc(Cn2c(C(=O)O)c(C=O)c3ccccc32)cc1	6.1	-4.6	4.4	1.0	2.2	-8.0
Cc1cc(C)n(-c2ccc(NN=C(C#N)C#N)cc2)n1	4.1	0.8	0.5	5.8	6.6	27.9*
O=c1[nH]c(=S)n(CCC2=CCCCC2)c(O)c1C=NC1CCN(Cc2ccccc2)CC1	-0.8	-11.7	-5.2	-3.0	-4.4	-4.7
CN1C(=O)NC(=O)[C@]2(Cc3ccccc3N3CCN(c4ccccc4)CC32)C1=O (some centres not stated)	5.8	8.9	-2.9	-2.1	5.7	14.8
Cc1ccc(N2C(=O)/C(=C/c3ccc(CN(CCC#N)S(C)(=O)=O)o3)C(=O)NC2=S)cc1	2.2	-3.8	-4.8	-5.0	33.1*	27.7*
Cc1ccc(OCCOc2cccc(C=C3C(=O)NC(=O)NC3=O)c2)cc1	1.0	0.9	38.8*	2.0	1.2	3.6
CCc1nnc(NS(=O)(=O)c2ccc(N=Cc3c(O)n(-c4ccc(Cl)cc4)c(=O)[nH]c3=O)cc2)s1	3.9	2.3	2.1	2.4	4.0	-1.4
CCOC(=O)C1CCCN(c2ccc([N+](=O)[O-])c3nonc23)C1 (configuration not stated)	39.0*	.	50.3*	.	46.2*	.
ClC(Cl)=C(c1ccc(Cl)cc1)c1ccc(Cl)cc1	-1.0	-2.5	24.6*	-1.3	1.8	5.7
CCOCCCn1c(N)c(C(=O)Nc2sc3c(c2C(=O)OC)CCCC3)c2nc3ccccc3nc21	51.9*	-7.8	31.1*	8.2	35.5*	1.5
COc1cc(C=C2C(=O)NC(=O)NC2=O)ccc1OCc1ccc([N+](=O)[O-])cc1	1.6	.	26.0*	.	7.1	.
O=[N+]([O-])c1cc(S(=O)(=O)c2ccc(O)c([N+](=O)[O-])c2)ccc1O	28.8*	-0.6	13.7	16.0	38.5*	28.1*
CC(C)Oc1ccc(CC2(CCc3ccncc3)C(=O)NC(=O)NC2=O)cc1	9.6	-3.9	6.2	-2.2	5.4	-0.5
CC(C)(C#CC(=O)O)OOC(c1ccccc1)(c1ccccc1)c1ccccc1	14.3	-4.5	8.8	2.5	5.3	31.2*
CCCOc1ccccc1C1SCC(=O)Nc2c1c(=O)[nH]n2C(C)CCC (configuration not stated)	9.3	4.0	1.6	-2.1	5.3	-3.3
Cc1ccc(-c2nc3ccc(Cl)cc3n2OC(=O)N(C)C)cc1	5.6	-7.4	61.8*	-0.7	2.1	2.0
Cc1cc(OC(C)C(=O)NCC(O)c2ccccc2)c2c3c(c(=O)oc2c1)CCCC3 (configuration not stated)	3.4	-0.8	3.7	0.1	9.3	7.1
CCOC(=O)c1ccc2[nH]c(-c3ccc(S(=O)(=O)F)cc3)cc(=O)c2c1	8.3	6.5	7.7	-2.8	7.5	28.5*
SMILES	PAFAH1B3 inh	PME-1 inh	PAFAH1B2 inh	Fam108B counter	PAFAH2 FP inh	pPAFAH inh
Nc1ccc(Br)cc1	5.1	.	6.3	.	0.6	.
COC(=O)c1ccc(CC(C(=O)c2ccccc2)N(C)C)cc1 (configuration not stated)	0.3	0.3	3.0	-2.2	2.1	2.2
CCCC(C)n1[nH]c(=O)c2c1NC(=O)CSC2c1ccc(OC)cc1 (configuration not stated)	5.0	4.2	2.5	5.3	0.7	28.3*
COC1=C(OC)[C@]23CCc4ccc(OC)c(OC)c4[C@]2(CCN3C)CC1=O	-8.0	.	2.7	.	4.5	0.3
COC(=O)C1=C(c2cccc(C#N)c2)C[C@@H]2CC[C@H]1N2C(=O)N1CCCCC1	4.3	-8.0	9.7	.	1.4	0.4
Cc1ccc2c(c1)cc1c(=O)n(CC(=O)N3CCC4(CC3)OCCO4)nc(C)n12	9.7	3.4	3.8	-4.7	-3.5	25.6*
COc1ccc(-c2nn(CCC#N)cc2C(=O)Nc2ccccc2Br)cc1[N+](=O)[O-]	2.6	-1.6	2.0	0.9	-1.4	2.1
CCOP(=O)(C#CC(C)(C)C)C(C)(O)c1ccccc1 (configuration not stated)	3.0	-0.8	5.1	-1.4	0.9	1.8
O=C1NC(=O)C(=Cc2ccc(Oc3ccc([N+](=O)[O-])cc3)cc2)C(=O)N1	2.7	-1.3	6.8	0.6	3.7	1.4
CCCc1cc(=O)oc2cc(OCC(=O)N3C[C@H]4C[C@@H](C3)c3cccc(=O)n3C4)ccc12	4.5	-3.6	-1.2	0.4	-5.8	5.5
CC1CC(OP(O)(=S)c2ccc(N(C)C)cc2NC(=O)c2cccs2)CC(C)(C)C1 (configuration not stated)	9.9	0.5	40.0*	-1.1	17.5	7.0
CC1CCC(C)(NS(=O)(=O)OCC(Cl)(Cl)Cl)CC1 (configuration not stated)	6.5	4.6	45.2*	4.7	8.9	33.2*
CN(C)[C@@H]1C(=O)C(C(N)=O)=C(O)[C@@]2(O)C(=O)C3=C(O)c4c(O)ccc(Cl)c4[C@@](C)(O)[C@H]3C[C@@H]12	14.9	1.3	9.4	-1.3	11.7	30.1*
NP(=O)(OCC(F)(F)F)Oc1ccc(Cl)cc1 (configuration not stated)	3.1	27.9*	-2.8	3.5	1.2	1.9
O=[N+]([O-])c1ccc(N2CCCC2)c2ccncc12	8.6	-2.3	8.9	0.8	-1.1	5.5
O=c1[nH]c(=S)n(CCC2=CCCCC2)c(O)c1/C=N/Nc1ccccc1	2.1	-7.1	35.0*	5.8	8.8	16.9
c1ccc2c(N3CCNCC3)nsc2c1	-0.7	-13.0	2.5	-4.5	-3.0	-8.3
O=C(C[N+]12CCC(CC1)C(C(O)(c1ccccc1)c1ccccc1)C2)c1ccc(Br)cc1 (configuration not stated)	4.1	-5.0	2.7	-1.6	0.9	1.5
Cc1cc(NC(=O)CCl)on1	9.9	3.5	-1.7	0.2	4.0	5.8
COC(=O)C1=C(c2ccc(C(C)=O)cc2)C[C@@H]2CC[C@H]1N2C(=O)N1CCC(O)(c2ccc(Cl)cc2)CC1	7.8	8.5	0.7	.	-2.5	6.4
